# “And” between values parts separate entries of the source, which are not always exact repeats. Equal values may be shown once. Compounds without any hit were thinned out: in the full panel of roughly 83,000, 20% have a hit.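 Testing used 96-well plates and a 48-hour single-concentration exposure. Example: -40 means 40% of the starting cells died.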 A number with no mark means an inactive call. The source made the active and inactive calls. How the source made its calls: active means growth percent below 10; inactive means the rest.
# Tested on: MDA-MB-468 breast
# Assay: NCI-60 one-dose screen, 48 h (100 = growth as untreated, 0 = no growth, -100 = all killed)
# Settings: 10 µM unless noted
row,SMILES,growth
1,COc1cc(OC)cc(-c2ccc(-c3ccc(C(=N)N)o3)o2)c1,10.5%
2,CNCCCNc1nc2ccccc2c2c(=O)c3cc(Cl)ccc3sc12,18.4%
3,CN(C)CCCN(CCC1CCCCC1)CCC1CCCCC1,-35.4% (active)
4,N#CC1c2ccccc2-c2ccccc2N1C(=O)c1ccccc1 (stereo not given),32.9%
5,COCCOC1=C(Cl)C(=O)c2ccccc2C1=O,-5.01% (active)
6,CC1(C)CN(CCNc2nccc(-c3c(-c4cccc(O)c4)nc4sccn34)n2)S(=O)(=O)N1,81%
7,Cc1ccc(-n2nnc(C3=NCCc4c3[nH]c3ccc(Cl)cc43)c2C)cc1,71.5%
8,CC(C)(C)OC(=O)N1C(=O)c2c(c3c4ccccc4[nH]c3c3ccc4ccccc4c23)C1=O,75.6%
9,N#CC1=C2NCCCNc3oc(nc3C#N)Cc3ccccc3CC(=N1)O2,75.1%
10,C=CC(=O)Nc1ccc(Oc2nccc(Nc3nnc(-c4ccc(C)cc4)s3)n2)cc1,111%
11,C=C(C)[C@@H]1CC[C@]2(C(N)=O)CC[C@]3(C)[C@H](CC[C@@H]4[C@@]5(C)CC[C@H](O)C(C)(C)[C@@H]5CC[C@]43C)[C@@H]12,-56% [100 µM] (active)
12,COc1cc(Nc2ccnc3ccc(Br)cc23)cc(OC)c1OC,14.9%
13,CCN(CC)CCCC(Nc1c2ccc(Cl)cc2nc2ccc(OC)cc12)c1ccncc1 (stereo not given),88.5%
14,O=C(O)c1cccc(Br)c1,104% and 101%
15,COc1ccc(C(=O)c2c(N)c(C#N)cn2-c2ccc(Cl)cc2Cl)cc1,89.5%
